The results in this text go back to PubChem BioAssay (NCI).

The panel holds about 83,000 compounds, 20% with a hit somewhere; the sample as a whole holds those more often.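 Interpretation: 100, growth as untreated; towards 0, rising growth inhibition; 0, no net growth; 0 to -100, cell death. Compounds scoring below 10 were considered active.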 Unmarked numbers belong to inactive results. Active and inactive are the calls of the source.

Common to all, as to experiment: NCI-60 one-dose screen, 48 h (100 = growth as untreated, 0 = no growth, -100 = all killed)
In one assay the test system is BT-549 breast. The following applies: 10 µM unless noted.
For another assay, the system named is MDA-MB-435 melanoma. As to conditions: 10 µM unless noted.
For another assay, the system named is SW-620 colon. As to conditions: 10 µM unless noted.
The subject of another assay is MCF7 breast. The following applies: 10 µM.
For another assay, the system named is HCT-116 colon. As to conditions: 10 µM unless noted.
For a further assay, the system named is HCC-2998 colon. The following applies: 10 µM unless noted.
The test system of a further assay is KM12 colon. As to conditions: 10 µM unless noted.

As for `Cc1cc(OC(=O)c2ccc([N+](=O)[O-])cc2)nc2[nH]c(=O)sc12`, the growth in the assay with BT-549 breast was 111%; in the assay with MDA-MB-435 melanoma, 108%; in the assay with SW-620 colon, 104%; in the assay on MCF7 breast, 90.2%; in the assay on HCT-116 colon, 105%; in the assay on HCC-2998 colon, 104%. Further, the growth in the assay on KM12 colon is 102%.

Consider `CC(=O)n1cc(-c2c[nH]c3ccccc23)c(-c2ccc(Cl)cc2)n1`, for which the growth in the assay on BT-549 breast is 76.8%; with MDA-MB-435 melanoma, 88.5%; in the assay with SW-620 colon it was 89%; in the assay with MCF7 breast it was 71.5%; in the assay with HCT-116 colon, 61.7%; with HCC-2998 colon, 109%. For the same compound, the growth in the assay on KM12 colon is 84.8%.

As for `COc1ccc(C2NCCc3c2[nH]c2ccccc32)cc1CN1CCN(c2ccc(F)cc2)CC1` (centres undefined), the growth is 69.7% with BT-549 breast; 38.2% in the assay with MDA-MB-435 melanoma; 29.6% in the assay on SW-620 colon; 33.9% with MCF7 breast; 41.6% with HCT-116 colon; 17.9% with HCC-2998 colon. Further, in the assay on KM12 colon, the growth was 40.4%.

Consider `COc1ccc(Cn2c(Br)c3c(c2Br)-c2nc(NC(=O)c4ccc(OC)cc4)sc2CC3)cc1`, for which the growth was 84.2% with BT-549 breast; 61.8% in the assay with MDA-MB-435 melanoma; 84% in the assay with SW-620 colon; 78.5% in the assay on MCF7 breast; 75.9% in the assay with HCT-116 colon; 108% with HCC-2998 colon. Further, the growth in the assay on KM12 colon is 79.9%.

Regarding `COC(=O)[C@H]1CCCN1C(=O)[C@H]1CCCN1C(=O)[C@H](Cc1c[nH]c2ccccc12)NC(=S)Nc1cc(C(F)(F)F)cc(C(F)(F)F)c1`, the growth was 97.4% with BT-549 breast; 45.4% with MDA-MB-435 melanoma; 70.4% with SW-620 colon; 32.5% in the assay on MCF7 breast; 41% in the assay on HCT-116 colon; 16.1% with HCC-2998 colon. Moreover, the growth with KM12 colon was 36.4%.

For the compound `O=C(CSc1ccc2nnc(-c3cccc(F)c3)n2n1)Nc1ccc2c(c1)OCO2`, the growth in the assay on BT-549 breast is 88.3%; with MDA-MB-435 melanoma, 89.5%; with SW-620 colon it was 92.8%; with MCF7 breast it was 36.4%; in the assay with HCT-116 colon, 62.1%; in the assay on HCC-2998 colon, 109%. Also, the growth in the assay on KM12 colon was 73.5%.

For `COC(=O)[C@@H]1CCCN1C(=O)[C@H]1CCCN1C(=O)[C@@H](Cc1c[nH]c2ccccc12)NC(=S)Nc1cc(C(F)(F)F)cc(C(F)(F)F)c1`, the growth was 78.9% in the assay with BT-549 breast; 31.9% with MDA-MB-435 melanoma; 63.1% in the assay on SW-620 colon; 25.3% with MCF7 breast; 36.9% in the assay on HCT-116 colon; 20.8% with HCC-2998 colon. Besides, the growth with KM12 colon is 40.1%.

As for `CCCCN1CCN(c2ccc3nc(-c4ccc5nc(-c6ccc(C(F)(F)F)cc6)[nH]c5c4)[nH]c3c2)CC1`, the growth with BT-549 breast is -53.2% (active); in the assay on MDA-MB-435 melanoma, -85.3% (active); in the assay on SW-620 colon, -76.9% (active); in the assay on MCF7 breast, -74.3% (active); with HCT-116 colon, -70.7% (active); with HCC-2998 colon it was -84% (active). Also, the growth with KM12 colon was -88.3% (active).

Take `O=C1Nc2ccccc2/C1=C/c1ccc[nH]1`: the growth was 57.8% in the assay on BT-549 breast; 101% in the assay with MDA-MB-435 melanoma; 89.3% with SW-620 colon; 12.8% in the assay on MCF7 breast; 96% in the assay with HCT-116 colon; 54.7% in the assay on HCC-2998 colon. In addition, the growth in the assay with KM12 colon is 10.4%.

In the case of `c1ccc(-c2ccc(-c3nc4ccccc4[nH]3)cc2)cc1`, the growth is 94.2% with BT-549 breast; 82.4% in the assay on MDA-MB-435 melanoma; 101% in the assay on SW-620 colon; 76.3% in the assay on MCF7 breast; 74.1% in the assay with HCT-116 colon; 88.3% in the assay on HCC-2998 colon. Also, the growth with KM12 colon is 84.6%.

For the compound `COc1cc(-c2c3c(c(Br)n2Cc2ccccc2)-c2nc(N)sc2CC3)cc(OC)c1OC`, the growth was 94.1% in the assay on BT-549 breast; 35.8% with MDA-MB-435 melanoma; 74.9% with SW-620 colon; 61.4% in the assay on MCF7 breast; 69.2% with HCT-116 colon; 96.3% in the assay with HCC-2998 colon. Also, in the assay on KM12 colon, the growth is 88.6%.

For `O=C(N/N=C/c1ccccc1Cl)C(=O)Nc1cccc(C(F)(F)F)c1`, the growth with BT-549 breast is 112%; in the assay on MDA-MB-435 melanoma, 98.4%; with SW-620 colon, 104%; in the assay with MCF7 breast, 97.3%; in the assay with HCT-116 colon, 92.1%; in the assay on HCC-2998 colon, 96.6%. Besides, the growth in the assay with KM12 colon is 103%.

Regarding `COc1ccc(/C=c2\sc3n(c2=O)NC2C(N=3)N(C)C(=O)N2C)cc1` (centres undefined), the growth in the assay with BT-549 breast was 111%; with MDA-MB-435 melanoma, 89.6%; in the assay with SW-620 colon, 105%; in the assay on MCF7 breast it was 94.5%; in the assay on HCT-116 colon it was 100%; in the assay with HCC-2998 colon, 108%. Further, the growth with KM12 colon is 95.2%.

As to `C=CCN1C(=O)/C(=c2\sc3n(c2=O)NC2C(N=3)N(CC)C(=O)N2CC)c2ccccc21` (centres undefined), the growth is 48.6% in the assay on BT-549 breast; -7.64% (active) in the assay on MDA-MB-435 melanoma; 34.3% with SW-620 colon; 34.3% in the assay on MCF7 breast; 14.8% in the assay on HCT-116 colon; 38% in the assay on HCC-2998 colon. Moreover, the growth in the assay on KM12 colon is 24.5%.

With `CNC(=O)c1cc(Oc2ccc(CC(=O)Nc3cc(C(C)(C)C)cn3C)cc2)ccn1`, the growth is 63.9% with BT-549 breast; 66.2% in the assay on MDA-MB-435 melanoma; 105% in the assay with SW-620 colon; 50.1% with MCF7 breast; 54.3% in the assay on HCT-116 colon; 103% in the assay with HCC-2998 colon. For the same compound, in the assay with KM12 colon, the growth was 86.3%.

Turning to `Cn1c2c(c(=O)[nH]c1=O)NC1=C(C(=O)c3ccccc31)C1(C=C(O)c3ccccc31)N2` (centres undefined), the growth with BT-549 breast is 180%; with MDA-MB-435 melanoma it was 117%; in the assay with SW-620 colon, 123%; in the assay on MCF7 breast, 91%; with HCT-116 colon, 96.5%; with HCC-2998 colon, 130%. In addition, in the assay with KM12 colon, the growth was 104%.

`COc1cc(/C=C/C(=O)c2c(C)nc3ccccc3c2/C=C/c2ccccc2)cc(OC)c1OC`: the growth in the assay with BT-549 breast is 6.8% (active); in the assay on MDA-MB-435 melanoma, 3.78% (active); in the assay on SW-620 colon, 0.233% (active); with MCF7 breast, 13.7%; in the assay on HCT-116 colon, -81.8% (active); with HCC-2998 colon, 6.52% (active). The growth in the assay on KM12 colon was -5.07% (active).
